# How the values were obtained:
# Test in all cases: DAPPL (digital affinity profiling via proximity ligation, sequencing); 10 mM Tris-HCl pH 7.5, 50 mM NaCl, 1 mM DTT, 4% glycerol, room temperature, 30 min; GST-TFs on glutathione beads, 16-mer random dsDNA library, 0.1% formaldehyde crosslink after washing; high values mean tight binding
# [1] = target: T1, FEV (Homo sapiens, UniProt Q99581 1-238); conditions: protein: recombinant; tags: N-terminal GST; dsDNA, one strand shown
# T1 sequence: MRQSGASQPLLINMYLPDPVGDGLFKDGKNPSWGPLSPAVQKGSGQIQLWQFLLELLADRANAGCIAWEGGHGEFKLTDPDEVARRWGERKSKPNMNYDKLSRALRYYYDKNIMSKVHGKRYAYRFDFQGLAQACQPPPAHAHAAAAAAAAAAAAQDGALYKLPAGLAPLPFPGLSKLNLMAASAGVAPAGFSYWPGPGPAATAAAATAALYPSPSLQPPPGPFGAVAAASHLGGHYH
# Procedure, shortened: (§1)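 Pools of DNA-barcoded human transcription factors, expressed in yeast as GST fusions on glutathione beads and combined with a tag-only sample, were incubated with 200 nmole of a 16-mer random double-stranded DNA library. Incubation took 30 min at room temperature in Tris/NaCl/DTT/glycerol buffer and was followed by washing, 0.1% formaldehyde crosslinking, proximity ligation (BsaI/T4 ligase, 1 h, 37 °C), PCR amplification and sequencing on an Illumina NextSeq500. Binding signal is the ratio of a hexamer's read frequency for a factor to its frequency for the tag-only sample.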
# [2] = target: ETV5 (Homo sapiens, UniProt P41161 1-510); conditions: protein: recombinant; tags: N-terminal GST; dsDNA, one strand shown
# Chain of ETV5 (P41161 whole entry): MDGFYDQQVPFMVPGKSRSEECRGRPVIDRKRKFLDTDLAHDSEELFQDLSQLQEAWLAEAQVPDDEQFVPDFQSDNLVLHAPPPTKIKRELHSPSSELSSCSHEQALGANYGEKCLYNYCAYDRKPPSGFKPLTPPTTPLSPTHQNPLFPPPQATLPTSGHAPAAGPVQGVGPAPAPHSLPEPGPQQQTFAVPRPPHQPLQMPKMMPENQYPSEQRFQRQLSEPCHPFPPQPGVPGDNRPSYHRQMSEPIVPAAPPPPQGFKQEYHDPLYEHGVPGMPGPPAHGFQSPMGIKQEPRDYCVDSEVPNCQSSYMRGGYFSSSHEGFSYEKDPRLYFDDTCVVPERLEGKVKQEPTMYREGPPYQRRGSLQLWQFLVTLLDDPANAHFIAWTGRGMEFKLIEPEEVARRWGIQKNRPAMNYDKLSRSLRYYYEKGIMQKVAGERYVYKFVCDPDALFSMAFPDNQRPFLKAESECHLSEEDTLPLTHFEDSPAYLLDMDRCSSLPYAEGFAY
# Procedure, shortened: as §1
# [3] = target: HSF1 (Homo sapiens, UniProt Q00613 1-529); conditions: protein: recombinant; tags: N-terminal GST; chain copies: 3; dsDNA, one strand shown
# Chain of HSF1 (Q00613 whole entry): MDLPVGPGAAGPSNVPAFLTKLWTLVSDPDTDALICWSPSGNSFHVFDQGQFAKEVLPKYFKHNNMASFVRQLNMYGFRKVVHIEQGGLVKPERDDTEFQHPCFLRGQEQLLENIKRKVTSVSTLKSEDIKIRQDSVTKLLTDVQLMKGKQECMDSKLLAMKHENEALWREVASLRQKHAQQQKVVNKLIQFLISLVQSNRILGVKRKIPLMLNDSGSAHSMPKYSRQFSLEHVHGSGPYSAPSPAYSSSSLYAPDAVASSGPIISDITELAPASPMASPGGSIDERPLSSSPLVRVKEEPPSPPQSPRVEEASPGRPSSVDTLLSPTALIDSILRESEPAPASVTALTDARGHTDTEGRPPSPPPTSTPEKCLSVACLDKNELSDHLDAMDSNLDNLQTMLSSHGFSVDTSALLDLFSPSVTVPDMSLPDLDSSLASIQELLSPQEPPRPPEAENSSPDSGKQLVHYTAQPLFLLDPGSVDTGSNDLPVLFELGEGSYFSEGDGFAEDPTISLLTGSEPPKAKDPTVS
# Procedure, shortened: as §1
# [4] = target: T2, SPIC (Homo sapiens, UniProt Q8N5J4 1-248); conditions: protein: recombinant; tags: N-terminal GST; dsDNA, one strand shown
# T2 sequence: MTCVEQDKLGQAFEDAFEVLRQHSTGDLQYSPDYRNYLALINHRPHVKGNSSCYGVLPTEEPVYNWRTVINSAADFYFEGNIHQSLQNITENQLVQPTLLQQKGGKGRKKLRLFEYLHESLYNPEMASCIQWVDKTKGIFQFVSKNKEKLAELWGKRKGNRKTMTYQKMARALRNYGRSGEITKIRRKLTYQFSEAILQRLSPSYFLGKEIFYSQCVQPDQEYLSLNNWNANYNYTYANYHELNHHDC
# Procedure, shortened: as §1
# [5] = target: ELF4 (Homo sapiens, UniProt Q99607 1-663); conditions: protein: recombinant; tags: N-terminal GST; dsDNA, one strand shown
# Chain of ELF4 (Q99607 whole entry): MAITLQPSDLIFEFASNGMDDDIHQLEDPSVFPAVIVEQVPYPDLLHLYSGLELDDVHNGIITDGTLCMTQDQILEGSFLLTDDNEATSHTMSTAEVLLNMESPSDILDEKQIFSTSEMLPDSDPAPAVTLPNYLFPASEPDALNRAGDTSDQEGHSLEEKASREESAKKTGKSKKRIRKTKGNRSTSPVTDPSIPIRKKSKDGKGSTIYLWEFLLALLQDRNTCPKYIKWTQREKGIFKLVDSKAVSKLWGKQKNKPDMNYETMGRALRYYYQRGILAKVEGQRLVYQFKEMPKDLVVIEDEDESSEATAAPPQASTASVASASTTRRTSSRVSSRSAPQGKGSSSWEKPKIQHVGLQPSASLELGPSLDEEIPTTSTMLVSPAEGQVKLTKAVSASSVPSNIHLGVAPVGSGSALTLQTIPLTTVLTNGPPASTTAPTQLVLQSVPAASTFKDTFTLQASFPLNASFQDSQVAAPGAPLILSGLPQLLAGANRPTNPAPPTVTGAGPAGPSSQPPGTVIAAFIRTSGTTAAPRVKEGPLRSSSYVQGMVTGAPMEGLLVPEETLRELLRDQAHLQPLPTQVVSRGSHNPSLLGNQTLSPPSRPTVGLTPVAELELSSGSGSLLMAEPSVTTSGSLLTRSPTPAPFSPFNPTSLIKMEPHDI
# Procedure, shortened: as §1
# [6] = target: T3, ELK4 (Homo sapiens, UniProt P28324-2 1-405); conditions: protein: recombinant; tags: N-terminal GST; dsDNA, one strand shown
# T3 sequence: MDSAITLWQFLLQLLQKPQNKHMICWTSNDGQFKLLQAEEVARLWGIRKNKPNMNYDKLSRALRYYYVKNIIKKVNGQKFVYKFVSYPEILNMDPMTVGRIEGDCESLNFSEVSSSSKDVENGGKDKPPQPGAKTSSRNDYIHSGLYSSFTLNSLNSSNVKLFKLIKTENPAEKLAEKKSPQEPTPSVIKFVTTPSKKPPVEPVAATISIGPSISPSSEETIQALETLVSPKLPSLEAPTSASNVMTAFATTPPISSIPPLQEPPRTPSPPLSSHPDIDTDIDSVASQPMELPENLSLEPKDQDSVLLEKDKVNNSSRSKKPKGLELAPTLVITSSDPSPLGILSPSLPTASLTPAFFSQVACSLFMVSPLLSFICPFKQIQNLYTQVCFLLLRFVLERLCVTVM
# Procedure, shortened: as §1
# [7] = target: T4, ETV2 (Homo sapiens, UniProt O00321 1-342); conditions: protein: recombinant; tags: N-terminal GST; dsDNA, one strand shown
# T4 sequence: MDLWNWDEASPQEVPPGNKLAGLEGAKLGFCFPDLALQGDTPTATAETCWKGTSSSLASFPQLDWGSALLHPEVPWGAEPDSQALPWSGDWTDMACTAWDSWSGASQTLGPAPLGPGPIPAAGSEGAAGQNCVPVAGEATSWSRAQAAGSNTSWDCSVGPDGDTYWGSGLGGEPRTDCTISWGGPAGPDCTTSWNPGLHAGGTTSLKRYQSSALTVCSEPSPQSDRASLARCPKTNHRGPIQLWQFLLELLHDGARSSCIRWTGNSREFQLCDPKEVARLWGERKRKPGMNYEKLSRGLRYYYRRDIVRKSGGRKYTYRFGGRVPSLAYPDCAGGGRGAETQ
# Procedure, shortened: as §1
# [8] = target: T5, ELF3 (Homo sapiens, UniProt P78545 1-371); conditions: protein: recombinant; tags: N-terminal GST; dsDNA, one strand shown
# T5 sequence: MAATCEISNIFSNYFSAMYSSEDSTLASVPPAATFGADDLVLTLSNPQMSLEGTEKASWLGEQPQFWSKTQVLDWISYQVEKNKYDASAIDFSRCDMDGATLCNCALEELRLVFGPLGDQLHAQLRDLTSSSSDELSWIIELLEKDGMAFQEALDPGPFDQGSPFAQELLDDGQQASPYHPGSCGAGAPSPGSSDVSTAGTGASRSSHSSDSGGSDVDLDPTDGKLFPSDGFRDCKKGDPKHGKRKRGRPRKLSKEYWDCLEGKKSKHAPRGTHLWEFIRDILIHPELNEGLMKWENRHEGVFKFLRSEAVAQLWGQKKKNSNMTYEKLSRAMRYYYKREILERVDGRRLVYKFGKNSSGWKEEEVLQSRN
# Procedure, shortened: as §1
# [9] = target: CRX (Homo sapiens, UniProt O43186 1-299); conditions: protein: recombinant; tags: N-terminal GST; dsDNA, one strand shown
# Chain of CRX (O43186 whole entry): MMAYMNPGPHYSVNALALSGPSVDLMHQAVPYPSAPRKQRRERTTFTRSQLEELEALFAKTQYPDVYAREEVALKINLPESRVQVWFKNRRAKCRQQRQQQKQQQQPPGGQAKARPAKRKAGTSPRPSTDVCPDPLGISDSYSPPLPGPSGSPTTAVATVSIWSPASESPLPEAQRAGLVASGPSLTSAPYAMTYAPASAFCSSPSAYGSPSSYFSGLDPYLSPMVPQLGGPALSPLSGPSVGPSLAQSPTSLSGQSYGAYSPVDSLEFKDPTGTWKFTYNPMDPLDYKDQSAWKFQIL
# Procedure, shortened: as §1
# [10] = target: ETV1 (Homo sapiens, UniProt P50549 1-477); conditions: protein: recombinant; tags: N-terminal GST; dsDNA, one strand shown
# Chain of ETV1 (P50549 whole entry): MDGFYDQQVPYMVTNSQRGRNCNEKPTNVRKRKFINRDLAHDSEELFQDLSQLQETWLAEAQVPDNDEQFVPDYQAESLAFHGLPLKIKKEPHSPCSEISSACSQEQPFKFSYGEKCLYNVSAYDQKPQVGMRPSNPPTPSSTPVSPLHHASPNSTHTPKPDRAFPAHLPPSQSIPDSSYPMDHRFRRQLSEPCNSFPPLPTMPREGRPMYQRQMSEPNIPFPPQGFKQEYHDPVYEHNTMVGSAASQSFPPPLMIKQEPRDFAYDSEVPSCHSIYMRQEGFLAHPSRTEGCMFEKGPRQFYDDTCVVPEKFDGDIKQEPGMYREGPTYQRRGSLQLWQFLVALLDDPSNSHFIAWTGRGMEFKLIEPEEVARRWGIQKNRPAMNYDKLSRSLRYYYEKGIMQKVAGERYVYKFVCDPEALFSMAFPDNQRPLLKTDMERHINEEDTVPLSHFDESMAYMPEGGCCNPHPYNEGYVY
# Procedure, shortened: as §1
# [11] = target: T6, ERF (Homo sapiens, UniProt P50548 1-548); conditions: protein: recombinant; tags: N-terminal GST; dsDNA, one strand shown
# T6 sequence: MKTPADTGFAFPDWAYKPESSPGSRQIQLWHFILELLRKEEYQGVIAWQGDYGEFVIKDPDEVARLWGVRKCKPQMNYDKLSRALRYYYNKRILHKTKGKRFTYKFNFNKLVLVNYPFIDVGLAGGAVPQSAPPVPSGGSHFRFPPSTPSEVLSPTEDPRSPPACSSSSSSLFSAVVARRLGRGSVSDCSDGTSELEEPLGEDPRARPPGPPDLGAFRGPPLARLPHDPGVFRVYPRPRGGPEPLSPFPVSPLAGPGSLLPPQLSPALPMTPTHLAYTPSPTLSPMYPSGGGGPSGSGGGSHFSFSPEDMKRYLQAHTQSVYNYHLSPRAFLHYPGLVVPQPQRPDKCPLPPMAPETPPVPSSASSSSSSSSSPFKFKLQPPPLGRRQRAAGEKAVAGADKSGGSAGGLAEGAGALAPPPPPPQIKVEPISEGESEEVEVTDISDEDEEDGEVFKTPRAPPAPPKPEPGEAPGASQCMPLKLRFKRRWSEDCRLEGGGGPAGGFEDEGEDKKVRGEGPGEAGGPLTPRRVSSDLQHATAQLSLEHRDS
# Procedure, shortened: as §1
# [12] = target: T7, ETV3L (Homo sapiens, UniProt Q6ZN32 1-361); conditions: protein: recombinant; tags: N-terminal GST; dsDNA, one strand shown
# T7 sequence: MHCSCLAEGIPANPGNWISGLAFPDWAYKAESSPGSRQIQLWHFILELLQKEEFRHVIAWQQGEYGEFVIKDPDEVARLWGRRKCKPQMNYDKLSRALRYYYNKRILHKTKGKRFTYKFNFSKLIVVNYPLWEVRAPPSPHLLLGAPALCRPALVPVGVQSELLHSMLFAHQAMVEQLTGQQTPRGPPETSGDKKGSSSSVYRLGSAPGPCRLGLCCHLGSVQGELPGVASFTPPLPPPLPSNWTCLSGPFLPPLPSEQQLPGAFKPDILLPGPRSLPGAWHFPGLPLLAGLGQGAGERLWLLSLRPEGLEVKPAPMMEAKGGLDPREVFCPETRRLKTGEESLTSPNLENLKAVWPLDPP
# Procedure, shortened: as §1
# [13] = target: T8, ETS2 (Homo sapiens, UniProt P15036 1-469); conditions: protein: recombinant; tags: N-terminal GST; dsDNA, one strand shown
# T8 sequence: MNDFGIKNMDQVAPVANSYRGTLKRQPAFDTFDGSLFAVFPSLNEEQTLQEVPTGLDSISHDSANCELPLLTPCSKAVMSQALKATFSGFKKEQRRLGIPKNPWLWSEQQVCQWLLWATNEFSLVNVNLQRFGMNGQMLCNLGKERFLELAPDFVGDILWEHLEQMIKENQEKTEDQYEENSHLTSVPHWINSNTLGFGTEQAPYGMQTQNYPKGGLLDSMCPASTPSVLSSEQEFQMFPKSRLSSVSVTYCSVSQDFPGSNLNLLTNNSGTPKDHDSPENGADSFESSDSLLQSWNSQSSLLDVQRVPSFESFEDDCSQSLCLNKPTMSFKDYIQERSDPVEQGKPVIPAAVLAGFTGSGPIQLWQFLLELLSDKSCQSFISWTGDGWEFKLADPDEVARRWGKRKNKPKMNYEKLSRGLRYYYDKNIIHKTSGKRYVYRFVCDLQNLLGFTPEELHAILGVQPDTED
# Procedure, shortened: as §1
# [14] = target: T9, SPDEF (Homo sapiens, UniProt O95238 1-335); conditions: protein: recombinant; tags: N-terminal GST; dsDNA, one strand shown
# T9 sequence: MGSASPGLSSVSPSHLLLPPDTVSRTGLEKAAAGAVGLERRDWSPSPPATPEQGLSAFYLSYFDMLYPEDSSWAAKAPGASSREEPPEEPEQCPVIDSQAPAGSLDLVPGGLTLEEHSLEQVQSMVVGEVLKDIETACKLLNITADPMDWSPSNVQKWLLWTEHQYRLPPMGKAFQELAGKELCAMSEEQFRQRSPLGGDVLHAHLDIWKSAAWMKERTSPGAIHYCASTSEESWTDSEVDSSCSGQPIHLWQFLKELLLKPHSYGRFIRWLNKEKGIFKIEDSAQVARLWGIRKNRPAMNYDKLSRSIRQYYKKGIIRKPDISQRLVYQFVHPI
# Procedure, shortened: as §1
# [15] = target: T10, ETV7 (Homo sapiens, UniProt Q9Y603 1-341); conditions: protein: recombinant; tags: N-terminal GST; dsDNA, one strand shown
# T10 sequence: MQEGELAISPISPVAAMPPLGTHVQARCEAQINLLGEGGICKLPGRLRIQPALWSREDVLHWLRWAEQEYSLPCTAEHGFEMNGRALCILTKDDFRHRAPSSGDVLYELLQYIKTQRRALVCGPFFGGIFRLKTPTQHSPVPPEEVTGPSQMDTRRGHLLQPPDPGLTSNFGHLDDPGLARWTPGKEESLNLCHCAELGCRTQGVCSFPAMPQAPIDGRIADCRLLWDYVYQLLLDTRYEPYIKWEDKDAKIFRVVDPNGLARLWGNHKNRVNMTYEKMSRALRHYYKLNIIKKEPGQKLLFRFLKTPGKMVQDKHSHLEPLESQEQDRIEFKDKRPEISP
# Procedure, shortened: as §1
# [16] = target: T11, ELF5 (Homo sapiens, UniProt Q9UKW6-2 1-255); conditions: protein: recombinant; tags: N-terminal GST; dsDNA, one strand shown
# T11 sequence: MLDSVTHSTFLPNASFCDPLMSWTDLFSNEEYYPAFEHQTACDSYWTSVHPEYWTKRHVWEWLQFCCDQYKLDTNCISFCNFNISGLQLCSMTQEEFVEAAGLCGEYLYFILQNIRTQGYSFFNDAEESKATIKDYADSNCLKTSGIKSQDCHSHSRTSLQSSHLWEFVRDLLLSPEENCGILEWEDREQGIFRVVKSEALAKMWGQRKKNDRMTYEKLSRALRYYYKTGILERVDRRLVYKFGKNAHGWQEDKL
# Procedure, shortened: as §1
# [17] = target: T12, ETV3 (Homo sapiens, UniProt P41162-2 1-143); conditions: protein: recombinant; tags: N-terminal GST; dsDNA, one strand shown
# T12 sequence: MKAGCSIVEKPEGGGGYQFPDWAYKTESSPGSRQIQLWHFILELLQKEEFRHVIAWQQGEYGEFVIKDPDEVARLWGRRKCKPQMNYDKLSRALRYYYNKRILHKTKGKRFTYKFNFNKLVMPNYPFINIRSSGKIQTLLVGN
# Procedure, shortened: as §1
# [18] = target: ETV6 (Homo sapiens, UniProt P41212 1-452); conditions: protein: recombinant; tags: N-terminal GST; dsDNA, one strand shown
# Chain of ETV6 (P41212 whole entry): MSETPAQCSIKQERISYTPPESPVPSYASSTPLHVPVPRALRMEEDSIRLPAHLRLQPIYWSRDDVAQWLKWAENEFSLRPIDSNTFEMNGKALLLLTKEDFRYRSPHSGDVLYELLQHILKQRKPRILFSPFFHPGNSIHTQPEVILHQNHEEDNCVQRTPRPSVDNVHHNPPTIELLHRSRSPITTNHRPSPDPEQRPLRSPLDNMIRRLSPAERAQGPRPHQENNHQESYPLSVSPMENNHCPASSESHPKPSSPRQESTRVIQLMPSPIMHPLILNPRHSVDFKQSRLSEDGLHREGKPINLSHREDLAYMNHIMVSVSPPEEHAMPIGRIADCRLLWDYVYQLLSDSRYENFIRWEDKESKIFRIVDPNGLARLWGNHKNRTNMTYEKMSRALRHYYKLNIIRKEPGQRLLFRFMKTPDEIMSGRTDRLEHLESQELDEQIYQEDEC
# Procedure, shortened: as §1
sequence,measurement,setting,value
CATGCT,binding signal,[1],"1.22 fold enrichment (6-mer frequency, TF over GST control)"
same,binding signal,[2],"1.13 fold enrichment (6-mer frequency, TF over GST control)"
same,binding signal,[3],"1.13 fold enrichment (6-mer frequency, TF over GST control)"
same,binding signal,[4],"1.34 fold enrichment (6-mer frequency, TF over GST control)"
same,binding signal,[5],"1.15 fold enrichment (6-mer frequency, TF over GST control)"
same,binding signal,[6],"1.3 fold enrichment (6-mer frequency, TF over GST control)"
same,binding signal,[7],"1.35 fold enrichment (6-mer frequency, TF over GST control)"
same,binding signal,[8],"1.27 fold enrichment (6-mer frequency, TF over GST control)"
same,binding signal,[9],"1.1 fold enrichment (6-mer frequency, TF over GST control)"
same,binding signal,[10],"1.19 fold enrichment (6-mer frequency, TF over GST control)"
same,binding signal,[11],"1.2 fold enrichment (6-mer frequency, TF over GST control)"
same,binding signal,[12],"1.35 fold enrichment (6-mer frequency, TF over GST control)"
same,binding signal,[13],"1.25 fold enrichment (6-mer frequency, TF over GST control)"
same,binding signal,[14],"1.2 fold enrichment (6-mer frequency, TF over GST control)"
same,binding signal,[15],"1.2 fold enrichment (6-mer frequency, TF over GST control)"
same,binding signal,[16],"1.19 fold enrichment (6-mer frequency, TF over GST control)"
same,binding signal,[17],"1.19 fold enrichment (6-mer frequency, TF over GST control)"
same,binding signal,[18],"1.28 fold enrichment (6-mer frequency, TF over GST control)"
